Test results reported in PubChem BioAssay AID1220 (Sanford-Burnham Center for Chemical Genomics, 2008).
About 1,300 (0.68%) of roughly 190,000 compounds were called active. No stated cut-off is given here; in the data, active means inhibition above about 50%; inactive means the rest. Shown is part of a subset that was picked to be rich in actives.

Target: Mannose-6-phosphate isomerase (Homo sapiens) (UniProt P34949)
Test: MPI inhibition at elevated mannose 6-phosphate – biochemical, fluorescence intensity, high mannose 6-phosphate, primary screen (AID 1220)
Conditions: recombinant PMI enzyme, coupled fluorescence intensity; at 20 µM; active compounds read high

Chain of Mannose-6-phosphate isomerase (Homo sapiens) (P34949 whole entry, looked up): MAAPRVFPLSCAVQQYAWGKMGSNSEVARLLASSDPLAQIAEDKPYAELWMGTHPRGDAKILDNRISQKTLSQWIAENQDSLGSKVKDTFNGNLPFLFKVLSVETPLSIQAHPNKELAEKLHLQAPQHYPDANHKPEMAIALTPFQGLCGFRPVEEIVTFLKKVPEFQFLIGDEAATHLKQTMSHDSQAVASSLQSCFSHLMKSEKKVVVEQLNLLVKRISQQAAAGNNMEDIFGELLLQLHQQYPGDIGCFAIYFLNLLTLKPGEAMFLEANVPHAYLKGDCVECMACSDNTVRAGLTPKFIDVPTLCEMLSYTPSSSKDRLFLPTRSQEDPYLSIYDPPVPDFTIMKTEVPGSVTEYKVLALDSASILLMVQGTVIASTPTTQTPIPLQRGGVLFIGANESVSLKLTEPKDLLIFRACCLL

Row | SMILES | inhibition
1 | COc1cc2c(cc1OC)-c1c(OC)c(OC)cc3c1[C@H](C2)N(C)CC3 | -16.2% (inactive)
2 | CC(=O)c1ccc2c(c1)C1C(Cl)C(Sc3ccccc3[N+](=O)[O-])CC1C(c1ccccc1)N2 (configuration not stated) | -67.2% (inactive)
3 | CC(=O)OC1(c2ccccc2)CCN(C)C(C)C1C (configuration not stated) | -7.2% (inactive)
4 | CCCOC(=O)c1c(N)n(Cc2cccs2)c2nc3ccccc3nc12 | -0.8% (inactive)
5 | COc1ccc(N2C(=O)NC(=O)/C(=C\c3ccc([N+](=O)[O-])s3)C2=O)cc1 | -53.3% (inactive)
6 | CN1CCN(c2c(C#N)c(C(F)(F)F)nn2C)CC1 | -13.8% (inactive)
7 | CN1C[C@H](CO)C=C2c3cccc4[nH]cc(c34)C[C@H]21 | 65.5% (active)
8 | CCOc1ccc(-n2c(O)c(C=Nc3ccc(N(CC)CC)cc3)c(=O)[nH]c2=O)cc1 | 18.2% (inactive)
9 | O=[N+]([O-])c1ccc(N2CCNCC2)c2ncccc12 | 29% (inactive)
10 | CNC(=O)Oc1cccc(-c2cn3cc(Cl)ccc3n2)c1 | 3% (inactive)
11 | CCOC(=O)C1=C(C)OC(N)=C(C#N)C12C(=O)Nc1ccc(C)cc12 (configuration not stated) | -2.3% (inactive)
12 | CN(CCOc1ccc(C=C2C(=O)NC(=O)NC2=O)cc1)c1ccccn1 | -5.1% (inactive)
13 | COc1cc(/C=N/NP(=S)(c2ccccc2)c2ccccc2)ccc1O | 4.4% (inactive)
14 | COCCCn1c(N)c(C(=O)NCCC(C)C)c2nc3ccccc3nc21 | 63.7% (active)
15 | Cc1ccccc1OP(N)(=O)Oc1ccccc1C | 3% (inactive)
16 | CNc1cc(N2CCN(C)CC2)ccc1[N+](=O)[O-] | 28.3% (inactive)
17 | Cc1ccc(O)c(CN2CCN(c3ccccc3)CC2)c1 | 4.3% (inactive)
18 | O=C(COC(=O)Cc1ccccc1)Nc1ccc(Cl)cn1 | -6.1% (inactive)
19 | CN1C(=O)C(=Cc2ccc(-c3cccc(Cl)c3)o2)C(=O)N(C)C1=O | -7.8% (inactive)
20 | COC(=O)CNC(=O)c1cn(CCC#N)nc1-c1ccc(F)cc1 | -0.2% (inactive)
21 | COc1ccc(OC)c(N2Cc3ccccc3C2=N)c1 | -9.9% (inactive)
22 | O=[N+]([O-])c1ccc(C2C3C(c4ccccc4)=NC4(CCCC4)N32)cc1 (configuration not stated) | 9.1% (inactive)
23 | O=C(Cn1cnc2sc3c(c2c1=O)CCCC3)NCCC(=O)N1CCC2(CC1)OCCO2 | 1.1% (inactive)
24 | C=CCn1c(O)c(C(CC)=Nc2cc(OC)ccc2OC)c(=O)[nH]c1=O | 55.7% (active)

Row | SMILES | inhibition
25 | CCCCNC(=O)c1c(N)n(CCCOC)c2nc3ccccc3nc12 | 40.9% (inactive)
26 | CN1C(=O)C(Cc2cccc3ccccc23)C(=O)N(C)C1=O | -9.1% (inactive)
27 | CCC(=Nc1ccc(OC)cc1OC)c1c(O)n(C)c(=O)n(C)c1=O | 53.9% (active)
28 | C=CCn1c(O)c(C=Nc2ccc(N(CC)CC)cc2)c(=O)[nH]c1=O | 4% (inactive)
29 | COc1ccc(C(C)=O)cc1CC(C(=O)c1ccc(C)cc1)N(C)C (configuration not stated) | 4.6% (inactive)
30 | COc1cc(CN2CCCC(C(=O)c3sccc3C)C2)cc(Cl)c1O (configuration not stated) | 14% (inactive)
31 | CCCCCn1c(=O)c(C(=O)Nc2ccncc2)c(O)c2ccccc21 | -5.5% (inactive)
32 | CCOCCCn1c(N)c(C(=O)Nc2sc3c(c2C(=O)OC)CCCC3)c2nc3ccccc3nc21 | 62.1% (active)
33 | CCN(CC)CCN=Cc1c(O)n(CCC2=CCCCC2)c(=O)[nH]c1=O | 1.6% (inactive)
34 | CCN(CC)c1ccc(/C=C2\C(=O)NC(=O)N(CC3CCCO3)C2=O)cc1 (configuration not stated) | -4.6% (inactive)
35 | COC(=O)CC1=C(C(=O)OC)C2(C(=O)Nc3c(C)cccc32)C(C#N)=C(N)O1 (configuration not stated) | 4.4% (inactive)
36 | O=C1c2ccccc2C(=O)N1Cc1nc2ccccc2c(=O)n1-c1ccc(Br)cn1 | -1.8% (inactive)
37 | CCC(C)OC(=O)c1c(N)n(Cc2cccs2)c2nc3ccccc3nc12 (configuration not stated) | 8.2% (inactive)
38 | COCCCn1c(N)c(C(=O)Nc2sc3c(c2C(=O)OC)CCCC3)c2nc3ccccc3nc21 | 24.1% (inactive)
39 | O=[N+]([O-])c1ccc(N2CCNCC2)cc1N1CCCCC1 | 9.9% (inactive)
40 | CC(C)C[C@H]1C(=O)N2CCCC2[C@]2(O)O[C@](NC(=O)[C@@H]3C=C4c5cccc6[nH]cc(c56)CC4N(C)C3)(C(C)C)C(=O)N12 (some centres not stated) | 48.1% (inactive)
41 | CN1CCN(c2ccc([N+](=O)[O-])c3cccnc23)CC1 | 63.5% (active)
42 | CC(=O)c1ccc(OC(NC(=O)c2ccco2)C(Cl)(Cl)Cl)cc1 (configuration not stated) | 7.7% (inactive)
43 | CCN1CCN(c2cc(N3CCCC3)c([N+](=O)[O-])cc2F)CC1 | 25.4% (inactive)
44 | CCN(CC)c1ccc(N=Cc2c(O)n(-c3ccccc3C)c(=O)[nH]c2=O)cc1 | 19.9% (inactive)
45 | CC(C)CCn1c(N)c(C(=O)NCc2cccs2)c2nc3ccccc3nc21 | 59.5% (active)
46 | CC1CN(c2ccc([N+](=O)[O-])cc2Cl)CCN1 (configuration not stated) | 49.1% (inactive)
47 | CCCCn1c(O)c(C(CC)=NCCN2CCOCC2)c(=O)[nH]c1=O | -61.4% (inactive)
